High-throughput results from PubChem.
MRP-1 activ: activates MRP-1. H69AR cells + doxorubicin, viability rescue, CellTiter-Glo. viability increase, % at 10 µM. actives 0.61% (n = 140,000). AID 799;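 active means viability gain under doxorubicin at or above a set limit, the compound median plus 3 SD, cut at about 4.7% in these data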;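 further: MRP-1 overexpressing cells given doxorubicin 25 µM after compound pretreatment; 18-22 h compound pretreatment then 72 h with doxorubicin before readout; 0% = doxorubicin-only wells and 100% = vehicle-treated cells without doxorubicin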
MRP resist rev: compounds reversing MRP-mediated drug resistance; H69AR cells + 2 uM doxorubicin, CellTiter-Glo, 72 h; differential viability (reversal), % at 10 µM; actives 0.04% (n = 85,000); AID 602;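 active means viability drop by adding the cancer drug above about 55%, with treated viability meeting a 40% cutoff, limit read from the data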;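 further: viability without doxorubicin minus viability with 2 µM doxorubicin for each compound; larger differential means the compound sensitizes cells more to doxorubicin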
DAT uptake mod: modulates human dopamine transporter uptake under cocaine | actives 1.3% (n = 110,000) | Q01959 | LLC-PK1 hDAT cells, [14C]-dopamine uptake with cocaine IC80; actives deviate in either direction | B-score at 10 µM;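 active means Z score or B-score, a plate-position-corrected score, falls beyond the plate's 99.7% confidence bounds, in either direction; inactive means both scores lie inside the 99.7% bounds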;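 further: scored against the spread of the other compound wells on the same plate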
Target sequence (Q01959 whole entry, looked up): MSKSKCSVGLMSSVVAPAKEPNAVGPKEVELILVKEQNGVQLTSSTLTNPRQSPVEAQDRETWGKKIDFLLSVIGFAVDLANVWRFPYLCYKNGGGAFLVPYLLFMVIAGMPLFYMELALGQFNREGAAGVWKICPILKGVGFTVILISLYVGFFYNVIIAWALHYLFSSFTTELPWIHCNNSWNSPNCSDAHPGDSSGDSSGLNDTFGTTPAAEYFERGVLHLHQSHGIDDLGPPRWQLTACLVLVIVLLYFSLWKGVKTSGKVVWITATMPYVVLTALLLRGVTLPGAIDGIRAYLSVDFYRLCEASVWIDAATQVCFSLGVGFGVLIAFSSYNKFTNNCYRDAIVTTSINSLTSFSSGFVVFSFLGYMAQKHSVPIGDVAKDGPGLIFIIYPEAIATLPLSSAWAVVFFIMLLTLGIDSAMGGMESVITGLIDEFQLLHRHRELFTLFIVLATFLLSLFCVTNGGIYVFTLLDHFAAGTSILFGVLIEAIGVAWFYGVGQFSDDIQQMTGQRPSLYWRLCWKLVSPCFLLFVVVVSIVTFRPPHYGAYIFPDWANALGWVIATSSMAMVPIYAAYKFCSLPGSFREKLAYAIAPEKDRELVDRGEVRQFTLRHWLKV
* hit, by the source's call; · = no result shown. Rows were chosen to be rich in hits. Some 1.5% of all compounds tested hit in one or more screens of this group.

SMILES | MRP-1 activ | MRP resist rev | DAT uptake mod
COc1cc2c(cc1NC(=O)CCCCCN1C(=O)CCC1=O)oc1ccccc12 | -2.6 | 7.6 | 1.61
CN(CCOc1ccc(-c2ccn(S(=O)(=O)c3cccc4ccccc34)n2)cc1)c1ccccn1 | 4.3 | · | -8.28*
COCc1c(Br)c(C)[nH]c(=O)c1C#N | 2.7 | 11.1 | 1.61*
CCc1nnc(NC(=O)CSc2nnc(COc3ccccc3)n2-c2ccc(C)cc2)s1 | -2.6 | 9.0 | 1.38
Cc1nc2ncnn2c(N2CCN(C(c3ccccc3)c3ccccc3)CC2)c1C | -1.6 | 14.8 | 3.15*
COc1cc(NC(=O)COC(=O)/C=C/c2c(C)nn(-c3ccc(F)cc3)c2Cl)cc(OC)c1 | -2.5 | · | ·
O=C(NCCc1c[nH]c2ccccc12)c1ccc(S(=O)(=O)NCc2ccco2)cc1 | -1.8 | -27.5 | -7.67*
CC(=O)Nc1ccc(NC2=Nc3ccccc3N3C2=Nc2c(c(C)nn2-c2ccccc2)C3c2ccccc2)cc1 (centres undefined) | 4.6 | -11.9 | -0.0602
COc1ccc2c(COC(=O)CNC(=O)C34CC5CC(CC(C5)C3)C4)cc(=O)oc2c1 | -0.1 | · | ·
CNC(=O)c1[nH]cnc1C(=O)N[C@@H](Cc1ccccc1)C(=O)OCc1ccccc1 | · | · | -0.804
CN1CCN(c2oc(COc3ccc(-c4ccccc4)cc3)nc2C#N)CC1 | -3.6 | 5.5 | 0.436
NC(=O)c1c(NC(=O)CSc2nnc(-c3ccccc3)n2CC2CCCO2)sc2c1CCC2 (centres undefined) | -0.7 | -33.5 | 2.67*
CCOC(=O)c1cccc(NC(=O)CSc2nnc(C)n2Cc2ccccc2)c1 | -3.3 | -8.8 | 3.35*
Cn1c(=O)c2c(nc(SCC(=O)N3CCc4ccccc43)n2Cc2ccccc2)n(C)c1=O | · | -9.0 | ·
CCOc1cc(/C=C2\SC(=Nc3ccccc3)N(c3ccccc3)C2=O)ccc1OCC(=O)O | 5.9* | · | ·
Cc1nc2ccccc2c(=O)n1/N=C/c1ccc(N(C)C)cc1 | -3.2 | 6.1 | 0.274
Cc1ccc(-n2c(SCC(N)=O)nnc2-c2ccccn2)cc1C | -0.8 | 9.4 | -0.529
CCn1c(SCC(=O)N2c3ccccc3Sc3ccccc32)nc2c1c(=O)n(C)c(=O)n2C | · | -11.5 | 0.0465
CCN(CC)CCCN(Cc1cc2cc(OC)c(OC)cc2[nH]c1=O)C(=O)Nc1ccccc1 | -0.6 | 4.3 | -0.0466
CCCCCn1c(CN2CCCCC2C)nc2c1c(=O)n(C)c(=O)n2C (centres undefined) | 6.0* | -2.4 | 0.647
CCNC(=O)COC(=O)c1csc2c1CCCC2 | -1.0 | · | ·
CCOC(=O)c1c(Cl)c(C)nn1-c1nc(OC)cc(OC)n1 | -2.4 | · | ·
O=C(CS(=O)(=O)Cc1ccccc1)Nc1nc2ccccc2s1 | -0.7 | -12.1 | -0.241
COc1ccc(NS(=O)(=O)c2cccc(NC(=O)CCS(=O)(=O)c3ccccc3)c2)cc1 | -1.1 | · | ·
CC(=O)Nc1ccc(S(=O)(=O)NNC(=O)COc2cccc3ccccc23)cc1 | -0.9 | · | ·
SMILES | MRP-1 activ | MRP resist rev | DAT uptake mod
CN(c1ccccc1)c1ccc(/C=N/N2CCOCC2)cc1 | 2.1 | · | ·
CN(c1ccc(OCC(=O)OCC(=O)Nc2c(F)c(F)c(F)c(F)c2F)cc1)S(=O)(=O)c1ccc(F)cc1 | -1.0 | · | ·
CCC(=O)Nc1c(-c2ccc(OC)cc2)c(=O)c2ccccc2n1C | -1.5 | 6.5 | -9.12*
COC(=O)c1c(-c2ccccc2)csc1NC(=O)c1c(-c2ccccc2)noc1C | 2.1 | · | ·
CC1CC(C)CN(C(=S)Nc2ccc(SC(F)F)cc2)C1 (centres undefined) | 5.0* | · | ·
COC(=O)C(NC(=O)c1ccccc1Cl)(Nc1ncc(S(=O)(=O)c2ccc([N+](=O)[O-])cc2)s1)C(F)(F)F (centres undefined) | -1.2 | · | 0.152
Cn1nnnc1SCC(=O)N1CCN(c2ccc(Cl)cc2)CC1 | -1.9 | 10.8 | ·
O=C(COC(=O)/C=C/c1ccc([N+](=O)[O-])cc1)NC(c1ccccc1)c1ccccc1 | -0.9 | · | ·
CN(c1ccc(Cl)cc1)c1cc(=O)n(C)c2ccccc12 | -4.3 | -22.2 | 3.07*
CC1CCN(C(=O)Cn2cc3c(n2)CCCC3)CC1 | -1.4 | 13.0 | -0.43
COc1cc(OC)c2c(-c3ccccc3)cc(=O)oc2c1C(CCN1CCCC1)c1ccc2c(c1)OCO2 (centres undefined) | · | · | 0.879
O=C(NCCc1c[nH]c2ccccc12)c1ccc([N+](=O)[O-])cc1 | -3.6 | · | ·
CCCn1nc(C(=O)N2CCc3ccccc3C2)c2ccccc2c1=O | -2.9 | 14.6 | 2.15
O=C(NCc1cccnc1)NC1(C(F)(F)F)Oc2ccccc2O1 | -4.5 | -14.9 | -5.76*
COC(=O)C1C(=O)OC(C)(C)C1C(C)C(=O)c1ccccc1 (centres undefined) | 0.2 | 19.8 | -0.107
CCCCn1c(SCC(=O)N2c3ccccc3Sc3ccccc32)nc2c1c(=O)n(C)c(=O)n2C | -6.7 | -31.2 | 3.22*
